Screens (PubChem)
WRN inhibitor: inhibitors of human WRN helicase; 0.46% of 360,000 active; AID 651768; Q14191; WRN helicase unwinding, fluorescent forked duplex, kinetic; Potency, µM (doses to about 114 µM), most hits filed as inhibitors; note: nearly all actives have a fitted effect of over 55% in size
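Screening of the MLSMR collection measured strand separation of a quenched forked DNA duplex (100 nM) by 20 nM WRN with 2 mM ATP, all final. Compounds were preincubated with enzyme 15 min at room temperature.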
Pol kappa inh: inhibitors of human DNA polymerase kappa; Q9UBT6; purified Pol kappa, fluorescent DNA synthesis assay, 10 min; Potency, µM (doses to about 107 µM), actives largely listed as inhibitors; 0.53% of 400,000 active; AID 588579
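10 nM Pol kappa was preincubated with compounds for 15 min at room temperature. Reaction started with 50 nM (final) substrate. Fluorescence read kinetically at 0 and 10 min.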
PI5P4Ka inh: inhibitors of human PI5P4K alpha; P48426; PI5P4Kalpha enzyme, ADP-Glo luminescence, 60 min; active compounds read low; max response, %; 1.2% of 330,000 active; active = max response of -50% or lower; inconclusive = between -30% and -50%; inactive = -30% or higher; note: value at the top dose of about 77 µM
Target sequence (P48426 whole entry, looked up): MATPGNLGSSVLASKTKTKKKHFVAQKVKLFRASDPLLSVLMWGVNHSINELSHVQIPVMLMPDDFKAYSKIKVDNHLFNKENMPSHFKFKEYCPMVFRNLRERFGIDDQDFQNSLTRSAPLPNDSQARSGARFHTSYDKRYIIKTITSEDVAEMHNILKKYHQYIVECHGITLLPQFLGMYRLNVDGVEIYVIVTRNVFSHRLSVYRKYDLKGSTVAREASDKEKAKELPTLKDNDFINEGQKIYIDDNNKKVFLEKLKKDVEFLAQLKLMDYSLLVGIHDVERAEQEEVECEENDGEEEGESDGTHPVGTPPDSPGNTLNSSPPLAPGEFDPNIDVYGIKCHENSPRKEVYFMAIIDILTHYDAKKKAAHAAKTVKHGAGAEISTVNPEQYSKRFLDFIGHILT
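Human PI5P4Kalpha with substrate in 0.038 M HEPES pH 7.4, 0.28 mM EGTA, 0.1% CHAPS, 5% DMSO; reaction started with 5 microM ATP (final), 60 min at room temperature. ADP formed read by ADP-Glo luminescence.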
Pol iota inh: inhibitors of human DNA polymerase iota. Pol iota fluorescent replication assay, 10 min. Potency, µM (series often up to 115 µM), hits mostly inhibitors. 1% of 390,000 active. AID 588590
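Fluorescent replication assay read twice, at 0 min and 10 min after adding 50 nM (final) substrate. Enzyme (10 nM) and compounds were first incubated 15 min at room temperature; enzyme-free buffer wells were negative controls.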
Pol beta inh: blocks human DNA polymerase beta activity; Pol beta primer extension/strand displacement, fluorescence kinetic; 1.3% of 340,000 active; Potency, µM (doses to about 114 µM), most hits filed as inhibitors
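Reaction started by 50 nM substrate onto compound-treated Pol beta (10 nM, 15 min preincubation, room temperature); plates read at 0 min and 10 min. Normalized concentration-effect data fitted by four-parameter Hill equation.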
Pol eta inh: blocks human DNA polymerase eta activity; recombinant Pol eta, fluorescent DNA replication assay; 1.2% of 390,000 active; Potency, µM (highest dose often 114 µM), actives largely listed as inhibitors
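Fluorescent replication assay: 50 nM final substrate added after a 15 min room-temperature compound preincubation with 10 nM enzyme. Signal taken at 0 min and again at 10 min.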
A number is an active result; i = inactive; ? = inconclusive; nt = not tested or not shown; ! = a repeat was not active; [ ] = dose if it differs, or a comment. In the library only some 2.8% were active in any assay of this set; here they are far more common. Unless noted, calls come from the whole dose curve; as a rule, active = well fitted curve in the direction sought with a large enough effect; inconclusive = small, poorly fitted or top-dose-only effect, or another doubt; inactive = no such curve, though single readings can be large; an effect the other way counts as inactive or inconclusive.

SMILES | WRN inhibitor | Pol kappa inh | PI5P4Ka inh | Pol iota inh | Pol beta inh | Pol eta inh
CCOC(=O)c1sc(=S)n(-c2ccccc2)c1N | i | i | i | i | i | i
CCOc1ccc(N2C(=O)c3cccnc3C2Nc2ccc(Cl)cc2)cc1 (stereo unspecified) | i | i | nt | ? | i | i
O=C1ON=C(c2ccccc2)/C1=C/c1ccco1 | ? | 28µM | i | 22µM | 25µM | ?
COc1cccc(Cn2cccc(NC(=O)Nc3ccccc3C)c2=O)c1 | i[11.6 µM] | i | i | 13µM | i | i
CCCc1ccc(OCc2nc(-c3ccc(NC(=O)c4ccco4)cc3)no2)cc1 | i | i | i | ? | 35µM | i
O=C(CSc1nnc(Nc2ccccc2)s1)NCc1ccco1 | i | i | i | ? | i | i
O=C(O)c1ccc(-c2nc(-c3ccccc3)cs2)cc1 | i | i | i | ? | i | i
CN(C)c1ccc(/C=C/c2nc3ccccc3s2)cc1 | i | ? | i | 89.1µM! | i | i
OCC1OC([S-])[C@H](O)C(O)C1O.[Au+] (stereo partly specified) | nt | 5µM | nt | nt | nt | nt
O=C(Cc1cccs1)Nc1ccc(-c2nnn(CC(=O)N3CCOCC3)n2)cc1 | i | i | nt | i | 18µM | i
O=C(Nc1cccc(C(=O)O)c1)/C(=C/c1ccc([N+](=O)[O-])cc1)NC(=O)c1ccccc1 | i | i | i | i | i | i
O=C(O)c1cc(S(=O)(=O)Nc2ccc3oc(=O)sc3c2)ccc1O | 28.2µM | ? | -59.7 | ? | 50.1µM | 14.1µM
Cc1sc2ccccc2[n+]1CCCC[n+]1c(C)sc2ccccc21 | nt | i | nt | i | nt | nt
Cc1ccc(C)c(NC(=O)Cn2nnc(C(=O)NCc3ccco3)c2N)c1 | i | i | i | 79.4µM! | i | i
COc1ccc(C)cc1S(=O)(=O)N1CCCC(C(=O)N2CCN(c3ccccc3)CC2)C1 (stereo unspecified) | i | i | i | i | ? | i
COC(=O)C(C)Sc1n[nH]c(=S)s1 (stereo unspecified) | i | i | -72 | i | i | i
COC(=O)c1oc2ccccc2c1N | i | i | i | ? | i | i
COc1cc(/C=C2\SC(c3ccc(C)cc3)=NC2=O)cc(OC)c1O | ? | i | nt | ? | i | i
N#CC1=C2SCN(Cc3ccccc3)CN2C(=O)CC1c1ccccc1F (stereo unspecified) | i | i | -77 | i | i | i
COc1ccc(/C=N/Nc2ncnc3c2[nH]c2ccc(C)cc23)c(OC)c1OC | ? | i | i | i | i | 25µM
COC(=O)C(Cc1ccccc1)NS(=O)(=O)c1cc(Br)ccc1Br (stereo unspecified) | nt | i | nt | i | nt | nt
O=C(COC(=O)c1cc(=O)[nH]c2ccccc12)NC(=O)c1ccccc1 | i | i | i | i | nt | i
Cc1ccc(S(=O)(=O)NCC(=O)N2CCN(c3ccc(F)cc3)CC2)cc1 | i | i | i | i | i | i
O=C(O)CN1C(=O)/C(=C\c2ccccc2OCc2ccc(Cl)cc2Cl)SC1=S | ? | i | i | ? | 20µM | 44.7µM
COc1ccccc1NS(=O)(=O)c1cn(C)c(C)n1 | nt | i | nt | i | i | i
SMILES | WRN inhibitor | Pol kappa inh | PI5P4Ka inh | Pol iota inh | Pol beta inh | Pol eta inh
O=C(/C=C/c1ccc(Cl)cc1Cl)c1ccc[nH]1 | i | i | i | i | i | i
COc1ccc(-c2noc(CCC(=O)N3CCN(c4ccccc4Br)CC3)n2)cc1 | i | i | i | i | nt | i
CCc1ccc(CNC(=O)C2COc3ccccc3C2)cc1 (stereo unspecified) | nt | i | nt | i | i | i
COc1ccc(-c2cnc3c(NC=O)cc(-c4ccccc4OC)cn23)cc1OC | i | nt | ? | nt | nt | nt
Cc1cc(C)cc(NC(=O)C2CCN(S(=O)(=O)c3ccc4[nH]c(=O)ccc4c3)CC2)c1 | i | i | i | ? | ? | i
COc1cc(/C=C2/SC(=O)NC2=O)ccc1OC(=O)c1ccco1 | ? | i | i | i | i | i
Cc1cc(NC(=O)CSc2[nH]c(=O)cc(C(F)(F)F)c2C#N)no1 | i | i | -75 | i | nt | i
CCOC(=O)c1c(C)[nH]c(C)c1S(=O)(=O)N1CCC(C(=O)Nc2cc(Cl)ccc2OC)CC1 | nt | i | nt | ? | i | i
COC(=O)COc1ccc2c(c1)O/C(=C\c1ccco1)C2=O | ? | i | i | ? | 32µM | ?
Cc1ccc(SCC(=O)NC(=O)NCc2ccco2)cc1C | nt | nt | nt | nt | 40µM | nt
CN(C)c1nc(Nc2ccc(F)cc2)nc(Oc2ccc(F)cc2)n1 | i | i | i | i | i | i
Nc1nc(SCC(=O)Nc2ccc(OC(F)(F)F)cc2)[nH]c(=O)c1NC(=O)c1ccc(Br)o1 | i | i | i | i | 40µM | ?
COc1ccc(N2CC(C(=O)NCc3nnnn3-c3ccc(C)c(C)c3)CC2=O)cc1 (stereo unspecified) | i | i | i | i | i | i
O=C(/C=C/c1ccco1)NCC(=O)N/N=C/c1ccc(Cl)cc1 | i | i | i | i | i | i
O=C(COc1ccc(Cl)cc1)NCc1nnc(SCC(=O)Nc2ccccc2F)o1 | i | i | i | i | i | i
O=c1cc(O)n(C2CCCCCC2)c(=O)[nH]1 | i | i | i | ? | i | i
CCCCCCCCc1nnc(NC(=O)c2ccco2)s1 | i | i | nt | i | 35.5µM | i
CCOC(=O)c1cccc(NC(=O)COc2ccc3c(C)cc(=O)oc3c2)c1 | nt | i | nt | i | i | i
CC(=O)Oc1ccc(C(=O)Nc2cccc(-c3nnc(-c4ccco4)o3)c2)cc1 | i | i | i | i | 20µM | i
Cc1ccc(-c2cc(-c3ccc4c(c3)OCO4)c(C#N)c(N)n2)o1 | i | i | nt | i | ? | i
Nc1nc2c(s1)COc1ccccc1-2 | i | i | i | i | i | i
O=C(OC1Cc2c(O)cc(O)cc2OC1c1cc(O)c(O)c(O)c1-c1c(C2Oc3cc(O)cc(O)c3CC2O)cc(O)c(O)c1O)c1cc(O)c(O)c(O)c1 (stereo unspecified) | nt | 0.79µM | nt | nt | nt | nt
COc1ccc(NC(=O)NNC(=O)COc2ccc([N+](=O)[O-])c(C)c2)cc1OC | i | i | i | i | 50µM | i
O=C(CSc1nc2c(cnn2-c2ccc(F)cc2)c(=O)[nH]1)Nc1ccccc1C(F)(F)F | nt | i | nt | ? | 7.9µM | i
CCCCCCCc1c(C#N)c(N)[nH]c(=S)c1C#N | i | i | -56 | i | i | i
COc1ccc(Nc2nc(-c3sc(N)nc3C)cs2)cc1 | i | i | i | i | i | i
Cc1ccc(C)c(NC(=O)c2nc(S(C)(=O)=O)ncc2N(Cc2ccc(C(C)(C)C)cc2)Cc2ccco2)c1 | nt | i | nt | i | i | i
CCCC[n+]1c2ccccc2cc2ccccc21 | i[11.6 µM] | i | ? | ? | i | i
Cc1ccc(C)c(C(O)c2ncc(-c3cccc(F)c3)[nH]2)c1 (stereo unspecified) | i | nt | i | nt | nt | nt
